# High-throughput results from PubChem.
# Sampled rows, rich in hits. Any-hit rate of the full collection: about 7.5%.
# NPC1 promoter act = NPC1 promoter activation | Huh7 NPC1 promoter luciferase reporter, 24 h | Potency, µM (top dose mostly 9.22 µM), usual class: activators | 320,000 compounds, 2.4% hits | AID 485313; further: nearly all actives have a fitted effect of over 60% in size
#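 Stable NPC1-promoter luciferase Huh7 line; cpd (DMSO) 24 h, 37 °C, 5% CO2; Amplite luciferase reagent 10 min RT; luminescence readout. qHTS format.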
# ELG1 genotox = genotoxicity induction in ELG1-luciferase HEK293T cells. HEK293T ELG1-luciferase reporter, luminescence, 16 h. Potency, µM (top dose mostly 46 µM), hits mostly activators. 330,000 compounds, 1.3% hits; further: nearly all actives have a fitted effect of over 60% in size
#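 Genotoxicity was scored as increased ELG1-luciferase reporter signal, measured by ONE-Glo luminescence (30 min, room temperature). Compound or vehicle exposure of the HEK293T reporter cells lasted 16 hr at 37°C.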
# KinaseGlo FLuc = counter-screen: inhibitors of Kinase-Glo firefly luciferase; Q27757; Kinase-Glo luciferase, ATP luminescence, 8 min; Potency, µM (series often up to 38.3 µM), hits mostly inhibitors; 200,000 compounds, 0.28% hits; further: nearly all actives have a fitted effect of over 60% in size
#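 Recombinant Kinase-Glo luciferase, 10 uM ATP (linear range), luciferin; imidazole pH 7.2 / KCl / MgCl2 / Tween / BSA buffer; 8 min RT; luminescence.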
# SMN2 splice up = SMN2 splice variant enhancement | AID 1458 | HEK293 SMN2-luciferase splicing reporter, luminescence, 30-36 h | 210,000 compounds, 2.8% hits | Potency, µM (top dose mostly 46.1 µM), most hits filed as activators; further: nearly all actives have a fitted effect of over 55% in size
#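 HEK293 cells carry an SMN2 […]–luciferase reporter in which exon 7 inclusion puts luciferase in frame. Cells were plated 10-12 h before compound addition, then incubated 30-36 h at 37C. ONE-Glo luminescence was read; sodium butyrate at 4.5 mM final served as control.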
# Rab9 prom act = Rab9 promoter activation. Potency, µM (series often up to 9.22 µM), most hits filed as activators. Huh7 Rab9 promoter-luciferase reporter, luminescence, 24 h. 320,000 compounds, 2.8% hits; further: nearly all actives have a fitted effect of over 60% in size
#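 Luminescence read-out: Huh7 cells stably expressing Rab9-luciferase, treated 24 h with compound at 37 °C, then lysed with luciferase reagent for 10 min at ambient before reading.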
# FLuc counter = counter-screen for miR-21 project: firefly luciferase inhibitors or activators | P08659 | purified FLuc, Km substrates, luminescence inhibition | 360,000 compounds, 6.9% hits | Potency, µM (highest dose often 57.5 µM), hits mostly inhibitors; further: nearly all actives have a fitted effect of over 55% in size
# Target sequence (P08659 whole entry, looked up): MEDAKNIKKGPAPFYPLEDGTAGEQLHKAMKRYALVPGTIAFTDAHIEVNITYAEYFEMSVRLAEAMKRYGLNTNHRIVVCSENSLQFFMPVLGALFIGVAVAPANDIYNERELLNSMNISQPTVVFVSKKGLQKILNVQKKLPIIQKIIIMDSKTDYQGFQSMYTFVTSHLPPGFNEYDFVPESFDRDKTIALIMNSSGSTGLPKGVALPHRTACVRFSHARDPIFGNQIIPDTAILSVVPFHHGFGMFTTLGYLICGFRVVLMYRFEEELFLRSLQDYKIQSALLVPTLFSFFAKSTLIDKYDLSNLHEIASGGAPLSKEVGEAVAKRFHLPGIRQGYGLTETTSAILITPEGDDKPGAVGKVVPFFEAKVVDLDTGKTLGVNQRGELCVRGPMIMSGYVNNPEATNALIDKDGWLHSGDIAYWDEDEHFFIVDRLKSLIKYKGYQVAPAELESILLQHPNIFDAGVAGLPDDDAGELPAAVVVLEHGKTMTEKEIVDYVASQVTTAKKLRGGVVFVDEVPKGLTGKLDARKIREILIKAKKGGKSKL
#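 Purified P. pyralis luciferase, 10 nM final, with Km-level 10 uM D-luciferin and 10 uM ATP in 50 mM Tris acetate pH 7.5, 10 mM Mg acetate, 0.01% Tween-20, 0.05% BSA; 6-point qHTS titration about 60 µM downward; luminescence read.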
# Numbers stand for hits; i = inactive; ? = inconclusive; nt = not tested or not shown; [ ] = dose if it differs, or a comment. The call rests on the fitted dose curve; in most records, active means well fitted curve in the direction sought with a large enough effect; inconclusive means small, poorly fitted or top-dose-only effect, or another doubt; inactive means no such curve, though single readings can be large; an effect the other way counts as inactive or inconclusive.
SMILES,NPC1 promoter act,ELG1 genotox,KinaseGlo FLuc,SMN2 splice up,Rab9 prom act,FLuc counter
CC(C)CN(CC(C)C)c1ccc(C=C2C(=O)NC(=S)NC2=O)cc1[N+](=O)[O-],i,i,i,i,i,i
Cc1ccc2nc3c(cc2c1)CC1(C(=O)N(C)C(=O)N(C)C1=O)C1COCCN31 (stereo unspecified),i,?,nt,nt,i,15.1µM
Cc1ccc(N2C(=O)NC(=O)/C(=C\c3cc(C)n(-c4ccc(C(=O)O)cc4)c3C)C2=O)cc1,i,i,nt,nt,i,i
CCOc1ccc(C2CC(c3c(O)n(C)c(=O)n(C)c3=O)=NN2)cc1 (stereo unspecified),?,i,nt,nt,?,0.953µM
CCCCN1CC(O)=C(c2nc3ccccc3s2)C1=N,?,i,i,i,?,?
O[N+]1=CC=CCC1=S.On1ccccc1=S.[Zn],nt,nt,i,i,nt,nt
COC(=O)c1c(C)ccc2c(O)c3c(cc12)C(=O)c1c2c(cc(O)c1C3=O)[C@@]1(C)O[C@@](C)(O2)[C@@H](O)[C@H](N(C)C)[C@H]1O,nt,nt,i[7.66 µM],i[9.22 µM],nt,nt
Nc1cc(Cl)ccc1Cl,nt,nt,nt,i,nt,nt
Cc1nn(C(C)(C)C)c(C)c1/C=N/OC(=O)Nc1ccc(Cl)c(Cl)c1,i,i,nt,nt,i,0.19µM
Cc1cc(/C=C2\C(=O)NC(=O)N(Cc3ccco3)C2=O)c(C)n1-c1ccc(O)cc1,i,i,i,nt,i,15µM
O=[N+]([O-])C(Br)Br,nt,nt,nt,i,nt,nt
O=C(Nc1ccc(Cl)c(Cl)c1)c1ccco1,?,?,nt,nt,?,21µM
O=C(CN1CCCC1)Nc1ccc(NC(=O)Nc2ccccc2)cc1,?,i,i,nt,?,19µM
NC(=O)c1ncn(C2OC(CO)C(O)C2O)n1 (stereo unspecified),nt,nt,i,15.8µM,nt,nt
Cc1ccc2nc3c(cc2c1)CC1(C(=O)N(C)C(=O)N(C)C1=O)C1CCCCN31 (stereo unspecified),?,?,i,?,i,5.36µM
CCOC(=O)Cn1cc(C(=O)c2ccccc2)c2ccccc21,i,i,nt,nt,i,i
NC(=O)c1cn(C2OC(CO)C(O)C2O)c2ncnc(N)c12 (stereo unspecified),i,i,i,i,i,i
COc1cc(C(C)=O)ccc1OCc1cc(C(=O)N(C)CCC2CCCCO2)no1 (stereo unspecified),2.24µM,?,nt,nt,1.58µM,6.75µM
Cc1ccc(/C=C2/C(=O)NC(=O)N(Cc3ccc(F)cc3)C2=O)o1,i,i,nt,nt,i,i
CC(=O)[O-].CC(=O)[O-].O.O.O.[Pb+2],nt,nt,nt,i,nt,nt
CCOc1ccccc1Oc1coc2cc(OC(=O)c3ccco3)ccc2c1=O,i,i,i,?,i,15.1µM
N=C(N)SCc1ccc(Cl)c2ccccc12 (tested in a mixture with another compound),nt,nt,i[7.66 µM],i[9.22 µM],nt,nt
COc1ccc(-c2nc(NC(=O)Cn3c(=O)oc4ccccc43)sc2C)cc1,i,i,i,i,i,i
CCOC(=O)c1cc2c(cn1)[nH]c1ccccc12,?,i,i,?,i,15.1µM
CC(C)(C)n1cccc1/C=C1\C(=O)NC(=O)N(c2ccccc2)C1=O,i,i,i,i,i,24µM
SMILES,NPC1 promoter act,ELG1 genotox,KinaseGlo FLuc,SMN2 splice up,Rab9 prom act,FLuc counter
CN1/C(=C\C=C\C2=[N+](C)c3ccc4ccccc4c3C2(C)C)C(C)(C)c2ccccc21,i,i,?,i,i,13.5µM
O=C1NC(=O)N(Cc2ccccc2Cl)C(=O)/C1=C/c1cccs1,i,?,i,i,i,15µM
CC1=Nc2ccccc2/C1=C/c1c(O)[nH]c(=O)[nH]c1=O,i,i,nt,nt,i,i
CCC(C(=O)O)C1CCC(C)C(C(C)C(O)C(C)C(=O)C(CC)C2OC3(C=CC(O)[C@@]4(CC[C@](C)(C5CC[C@@](O)(CC)C(C)O5)O4)O3)C(C)CC2C)O1 (stereo partly specified),nt,nt,i,i,nt,nt
Cc1ccc(-n2c(C)cc(/C=C3/C(=O)NC(=O)N(C)C3=O)c2C)cc1,i,i,i,i,i,0.6µM
CC(=O)O[C@H]1CC[C@H]2[C@@H]3CCC4=C[C@@H](C5SCCS5)[C@H](OC(C)=O)C[C@]4(C)[C@H]3CC[C@@]12C,nt,nt,i[7.66 µM],i[9.22 µM],nt,nt
Cc1ccc(N)c(N)c1,i,?,nt,3.5µM,i,5.4µM
CN(C)c1ccc(/C=C/C=C2/C(=O)NC(=O)N(c3ccccc3)C2=O)cc1,i,i,14µM,nt,i,4.3µM
NC(=O)c1ccc(N=Nc2c(O)[nH]c(=O)[nH]c2=O)cc1,i,i,i,i,i,i
O=C1NC(=S)N(c2ccc(F)cc2)C(=O)/C1=C\c1ccoc1,i,i,nt,nt,i,23.9µM
Nc1ccc(Cl)cc1N,nt,nt,nt,7.1µM,nt,nt
COc1ccc2o/c(=N\O)c(C(=O)Nc3ccc(C)cc3)cc2c1,i,?,i,nt,i,?
Cc1ccc(OCCOc2cccc(C=C3C(=O)NC(=O)NC3=O)c2)c(C)c1,0.089µM,?,nt,nt,0.13µM,7.6µM
c1ccc(CCN2CCOCC2)nc1,nt,nt,i[7.66 µM],i[9.22 µM],nt,nt
c1ccc2sc(NC3=NCCN3)nc2c1,?,i,i,?,?,?
COc1cc(/C=C2\C(=O)NC(=O)N(c3ccccc3)C2=O)cc(OC)c1O,i,i,i,i,i,21µM
Nc1c2c(nc3sc4c(c13)CCCC4)CCCCC2,2.82µM,i,i,8.91µM,2.24µM,1.9µM
O=C(O)CCC(=O)NCCC1=c2ccccc2=N/C1=C\c1c(O)n(Cc2ccc(F)cc2)c(=S)[nH]c1=O,i,i,nt,nt,i,11µM
CCN(CCO)c1ccc(N=Cc2c(O)n(C)c(=S)[nH]c2=O)cc1,?,i,nt,nt,?,1.7µM
Cc1ccccc1-n1c(C)cc(/C=C2/C(=O)NC(=O)N(Cc3ccco3)C2=O)c1C,i,i,i,i,i,19µM
CC1(C)N=C(N)N=C(N)N1c1cccc(C(=O)Nc2ccc(S(=O)(=O)F)cc2)c1,nt,nt,i[7.66 µM],i[9.22 µM],nt,nt
O=C(O)C[C@H]1OCC=C2CN3CC[C@]45c6ccccc6N[C@@H]4[C@H]1[C@H]2C[C@H]35,nt,nt,i[7.66 µM],i[9.22 µM],nt,nt
O=C1NC(=O)N(c2ccccc2)C(=O)/C1=C/C=C/c1ccco1,i,i,nt,nt,i,?
COc1ccc(/C=C/C(=O)Nc2ccc(C)cc2)cc1,nt,nt,nt,?,nt,6.7µM
Cc1ccc(OC(=O)c2ccc(Br)o2)cc1,i,i,i,i,i,4.78µM
COc1ccc(C)cc1NC(=O)CN1CCN(CC(=O)Nc2ccccc2F)CC1,i,?,i,i,i,i
